# Assay results as given in PubChem BioAssay (NCI).
# The panel holds about 83,000 compounds, 20% with a hit somewhere; the sample as a whole holds those more often.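 Cell lines were cultured in 96-well plates, exposed to a single compound concentration, and assessed for percent growth 48 hours later.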 Activity calls are given as the source filed them. Rule for the calls: active = growth percent below 10; inactive = the rest.
# Test system: SK-MEL-28 melanoma
# Assay: NCI-60 one-dose screen, 48 h (100 = growth as untreated, 0 = no growth, -100 = all killed)
# Conditions: 10 µM unless noted
row,SMILES,growth
1,Fc1ccc(Nc2nc3nonc3nc2Nc2ccc(F)cc2)cc1,4.39% (active)
2,COc1cc(C2CC(c3ccc(Nc4nc(Nc5ccc(F)cc5)nc(Nc5ccc(Cl)cc5)n4)cc3)=NN2C(C)=O)cc(OC)c1OC (centres undefined),88.7% (inactive)
3,c1ccc2[nH]c(SSc3nc4ncncc4[nH]3)nc2c1,86% (inactive)
4,COc1cccc(CCC2CCCN(c3cc(C)nc(N)n3)C2)c1 (centres undefined),50.2% (inactive)
5,COc1cc(C2C=C(c3cccc(NC(C)=O)c3)Nc3ncnn32)cc(OC)c1OC (centres undefined),51.5% (inactive)
6,Cc1c(C(=O)O)nnn1-c1nccs1,108% (inactive)
7,CC(C)c1ccc(C(=O)OC(=O)c2ccc(C(C)C)cc2)cc1,115% (inactive)
8,c1ccc(-c2oc3ccccc3c2-c2ccccc2)cc1,113% (inactive)
9,C=CC(=O)Nc1cccc(C)c1Nc1cc(-c2cccnc2Cc2c(C)c(OC)cc(OC)c2C)ncn1,44.3% (inactive)
10,Clc1ccc2[nH]c3c(NCCCN4CCOCC4)ncnc3c2c1,91.2% (inactive)
11,CCCCCCCC/C=C\CCCCCCCC(=O)Oc1cccc2cccnc12,176% (inactive)
12,CCN(CC)CCCNC(=O)c1ccc(N)cc1O,100% (inactive)
13,CC(C)n1nc(C#Cc2cccc(O)c2)c2c(N)ncnc21,-47.5% (active)
14,CSc1ccc(Cl)c(C(=O)Nc2sccc2C(N)=O)c1,102% (inactive)
15,COc1ccc(NC(=O)c2cccc(-c3cc(=O)c4c(O)c(OC)c(OC)cc4o3)c2)cc1,104% (inactive)
16,CC(C)OCCCNCC(=O)Nc1ccc(S(=O)(=O)c2ccc(NC(=O)CNCCCOC(C)C)cc2)cc1,99.9% (inactive)
17,COc1cc(/C=C/C(=O)c2cccc(-n3cc(-c4ccccc4)[nH]c3=O)c2)cc(OC)c1OC,-48.4% (active)
18,C[C@@H]1C(=O)N(C[C@H](Cc2ccccc2)NC(=O)OCc2ccccc2)[C@]1(Cc1ccccc1)C(=O)OC(C)(C)C,85.3% (inactive)
19,Oc1ccccc1-c1nc2ccccn2c1NCCN1CCOCC1,94.4% (inactive)
20,COc1ccc(/C(C)=C(\c2ccc(Cl)cc2)c2ccc(OCCCN(C)C)cc2)cc1F,37.8% (inactive)

row,SMILES,growth
1,COc1cc2ccccc2cc1C(=O)NC(=S)Nc1ccc(-c2nc3ccccc3[nH]2)cc1,90.1% (inactive)
2,O=[N+]([O-])c1ccc2[nH]cc(-c3c4ccsc4cc4[nH]c5ccc([N+](=O)[O-])cc5c34)c2c1,27.1% (inactive)
3,CCOC(=O)c1nnn(C(Cc2ccccc2Cl)C(=O)OCC)c1C (centres undefined),111% (inactive)
4,Cc1nc(Nc2ccccn2)sc1C(=O)/C=C/c1ccc(Br)cc1,99.6% (inactive)
5,CN(C)c1ccc(/C=C/c2c(F)cccc2F)cc1,109% (inactive)
6,N#Cc1c(-c2ccc(C(F)(F)F)cc2)cc(N2CC(O)C2)n2c1nc1ccccc12,59.7% (inactive)
7,O=C1c2ccccc2C(=O)c2cc(Cn3cc[n+](Cc4ccc5ccccc5c4)c3)ccc21,94.5% (inactive)
8,O=C(CC12CC3CC(CC(C3)C1)C2)NCCOCCOCCOCCNC(=O)c1cc2c(o1)C(=O)c1ccccc1C2=O,-58.5% (active)
9,Oc1[nH]c2ccccc2c1/C=c1/cc2c(c(-c3ccc(F)cc3)n1)=Nc1ccccc1-2,-47.3% (active)
10,N#Cc1c(N)nc2c(nnn2-c2cccc(C(F)(F)F)c2)c1N,111% (inactive)
11,CN(C)CN1CCN(c2ccc3nc(-c4ccc5nc(-c6ccc(C(F)(F)F)cc6)[nH]c5c4)[nH]c3c2)CC1,42.7% (inactive)
12,COC(=O)Nc1nc2ccc(C(=O)C3CC3)cc2[nH]1,49% (inactive)
13,CC1(C)N=C(N)N=C(N)N1c1ccc(Cl)c(Cl)c1,78.6% (inactive)
14,O=C1NC(=S)S/C1=C\N1N=C(c2ccc(Cl)cc2)CC1c1ccc(F)cc1 (centres undefined),103% (inactive)
15,Cc1nc(Nc2ccc(NC(=S)Nc3ccccc3)cc2)nc2nc(Nc3ccc(S(=O)(=O)O)cc3)[nH]c(=O)c12,125% (inactive)
16,CCOc1cc(N)ccc1C(=O)NCCCN(CC)CC,97.5% (inactive)
17,NC(N)=N/N=C(/c1ccccc1)c1ccccc1F,63.4% (inactive)
18,CC(c1ccc(-n2cccn2)cc1)c1cnc(N2CCc3ccc(C(N)=O)cc3C2)s1 (centres undefined),81.8% (inactive)
19,CC(/C=N/NC(=O)c1cc(-c2ccco2)[nH]n1)=C\c1ccccc1,104% (inactive)
